Insulin prom up – insulin promoter activators in MIN6 cells, imaging, high-content screening, mouse beta cells; z-score at 5 µM; 190,000 tested, 0.3% active; MIN6 insulin promoter-GFP reporter; active compounds read high; AID 1625, 2009;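 active = z-score above 3 at 5 µM with at least 500 cells counted in the well; inconclusive = wells under 500 cells, flagged as cytotoxic or low count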
WT yeast gro inh – growth inhibition of WT strain, primary screen, mitochondrial fusion inhibitor project, WT and mutant strains, chemical genetic. mitochondrial fusion phenotypic screen. inhibition, % at 10 µM. 190,000 tested, 2.1% active; in the data active = inhibition above about 58%; tested in S. cerevisiae
Autophagy mod – autophagy modulators in MEF cells, primary screen, imaging, high-content, MEF GFP-LC3; MEF GFP-LC3 puncta imaging; test concentration mostly 10 µM; calls only at 10 µM (by protocol); 190,000 tested, 0.98% active; AID 463193, 2010;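 active = percentage of spot-positive cells more than 3 SD above its plate mean, without a fluorescence outlier flag or 80% toxicity; inconclusive = no clear call, values can overlap the other calls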;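 also: spot-positive cell cutoff set from DMSO-treated cells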
INS promoter inh – inhibitors of insulin promoter-driven GFP, primary screen, imaging, TRM-6 cells (human fetal islet line), eGFP reporter, cell count. reporter expression induced with tamoxifen. inhibition, % at 2 µM. 130,000 tested, 0.9% active. AID 1273, 2008;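 active = inhibition above the mean plus 3 SD, with well images judged a real hit on visual review, cut at about 60% in these data, passing the limit was not always enough; inconclusive = inhibition over the cutoff but images rejected on review; inactive = inhibition not above the cutoff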
L major viab – Leishmania major promastigote growth inhibition, primary screen | Leishmania major promastigotes, resazurin fluorescence viability | inhibition, % at 10 µM | 200,000 tested, 9% active; in the data active = inhibition above about 50%;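 also: promastigotes grown with compound for 44 hours at 28 °C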
The depositor's hits bear a star; i = inactive; ? = inconclusive; . = no result given; + = active, no number. An excerpt weighted towards active compounds, which were near 11% of everything screened.

SMILES	Insulin prom up	WT yeast gro inh	Autophagy mod	INS promoter inh	L major viab
Cc1cc(C(=O)NNC(=O)c2nn(C)c(=O)c3ccccc23)c(C)o1	-0.62	7.7	i	.	65.4*
Cc1ccccc1-c1nc(CN2CCC(C(=O)NCCCN3CCCC3)CC2)c(C)o1	0.15	3.8	i	-50.0	3.2
O=C(O)CCN1CCc2ccccc2C1c1cccs1 (configuration not stated)	-0.6	-7.7	i	61.1	0.2
COc1cccc(NC(=O)c2ccc(NCCCN3CC(C)CC(C)C3)c([N+](=O)[O-])c2)c1 (configuration not stated)	-0.81	29.5	+	-25.0	-3.7
Cc1ccc(-n2cc(CNCCc3ncc(C)[nH]3)c(-c3ccc(F)cc3)n2)cc1	-0.14	48.6	i	-7.3	100.4*
O=C(CN(C(=O)Cn1nnc(-c2cccs2)n1)c1ccc2c(c1)OCCO2)NCc1ccccc1	0.9	0.6	i	18.4	95.3*
O=C(Cc1c(F)cccc1Cl)N(Cc1ccccc1)c1ccccn1	0.9	4.7	i	.	10.9
CCCOc1ccc(NC(=O)CC2C(=O)N(Cc3ccccc3)C(=S)N2Cc2cccs2)cc1 (configuration not stated)	-0.18	41.1	i	7.1	64.9*
O=C(CCNC(=O)c1ccc(Cl)cc1)Nc1c(F)c(F)cc(F)c1F	.	-0.2	i	-33.3	2.4
COc1ccc(-n2c(SCC(=O)Nc3cc(C(=O)O)ccc3C)nc3ccccc3c2=O)cc1Cl	-0.92	.	.	.	.
CCOc1ccc(N(CC(=O)Nc2cccc(N(C)S(C)(=O)=O)c2)S(=O)(=O)c2ccccc2)cc1	-0.46	-1.7	i	-8.3	54.5*
CCOC(=O)CN1C(=O)N[C@H](c2ccc(Br)cc2)C(C(C)=O)=C1C	-0.42	31.1	i	5.0	1.9
Cc1ccc(S(=O)(=O)CCc2nnc(NC(=O)c3ccccn3)s2)cc1	-0.14	5.5	i	.	82.0*
CCCS(=O)(=O)c1nc(S(=O)(=O)c2ccc(C)cc2)c(N2CCc3ccccc3C2)s1	0.1	-10.0	i	0.0	61.4*
CCOC(=O)c1c(NC(C)=O)sc2c(OC)c(Br)ccc12	0.01	.	i	-14.3	-1.5
N#Cc1c(C(F)(F)F)cc(-c2ccco2)nc1SCc1ccccn1	1.23	-4.3	+	-371.4	1.6
CC1CCCN(c2ccc(C(=O)NCc3ccc4c(c3)OCO4)cc2[N+](=O)[O-])C1 (configuration not stated)	-0.23	33.6	i	.	1.8
CCCN(CCC)CCCNc1ccc(C(=O)Nc2cccc(OC)c2)cc1[N+](=O)[O-]	0.01	2.6	i	.	97.5*
COC(=O)C(Oc1ccc2c(-c3ccc(OC)cc3)cc(=O)oc2c1)c1ccccc1 (configuration not stated)	1.19	36.4	i	.	13.3
CN(C)S(=O)(=O)c1ccc(NC(=O)CSc2nc3ccccc3n2-c2ccccc2)cc1	.	6.4	i	0.0	100.1*
Cc1cc(Nc2cnc3ccccc3n2)n(-c2ccccc2)n1	0.09	5.0	i	11.6	67.1*
O=C(NN1C(=O)c2ccccc2NC1c1ccco1)c1ccc(Br)cc1 (configuration not stated)	.	13.9	i	-28.6	3.3
COc1ccc(NC(=O)NCc2ccccn2)cc1	.	-18.9	i	31.2	-8.4
Nc1c(C(O)(C(F)(F)F)C(F)(F)F)ccc2ccccc12	.	0.2	i	.	99.9*
COc1ccc(Cc2nc3ccc(S(=O)(=O)N4CCOCC4)cc3[nH]2)cc1	-0.08	79.4*	i	48.6	0.4
SMILES	Insulin prom up	WT yeast gro inh	Autophagy mod	INS promoter inh	L major viab
CN(C)C(=S)N=Nc1[nH]c2ccccc2c1O	-5.59	2.2	i	.	97.4*
O=c1c2[nH]c3ccc(Br)cc3c2ncn1CCCn1ccnc1	0.05	-21.0	i	78.8*	3.0
OCCN1CCN(CC(O)COCC2COc3ccccc3O2)CC1 (configuration not stated)	-0.38	-21.3	i	.	-4.6
Cc1c(/C=N/NC(=O)c2cccs2)c2ccccc2n1Cc1ccccc1Cl	-0.46	.	.	.	.
Cc1nc(Cl)sc1C(=O)Nc1ccc(Cl)cc1	-0.1	16.3	i	.	-11.2
COC(CNC(=O)C1CCCN1C(=O)OCc1ccccc1)OC (configuration not stated)	0.26	-14.6	i	7.1	-3.3
O=C(Nc1ccc2nc(-c3cccnc3)[nH]c2c1)C1CCCCC1	.	-10.4	i	-4.8	68.0*
OCCC#Cc1ccc(CN2CCN(C3CCCCC3)C(CCO)C2)cc1 (configuration not stated)	0.49	-1.0	i	.	-3.2
CC(=O)Nc1sc(C)c(C)c1C(=O)OC1CCOC1=O (configuration not stated)	-0.67	5.9	i	.	-3.2
CCc1cc2c3c(c(=O)oc2cc1O)CCCC3	1.41	.	i	-153.3	40.6
C=C(C)C1CC=C(C)/C(=N/NC(=O)c2ccccc2[N+](=O)[O-])C1 (configuration not stated)	-0.47	-2.2	i	33.3	62.5*
CC(C)NC(=S)N=Nc1c(O)[nH]c2ccc([N+](=O)[O-])cc12	0.26	-6.3	i	.	7.5
CCN(CC(=O)Nc1cc(Cl)ccc1OC)CC(=O)NC1CCS(=O)(=O)C1 (configuration not stated)	-0.15	.	.	.	.
N#CCC(=O)Nc1ccc(C(=O)OCC(=O)Nc2ccccc2Sc2ccccc2)cc1	-0.04	5.7	i	-40.7	12.8
CCC(=O)c1cc(F)c(N2CCN(S(=O)(=O)c3ccccc3)CC2)cc1C	-0.2	8.0	i	-6.7	64.3*
CCC(C)c1ccccc1OCCn1ccnc1 (configuration not stated)	-0.26	36.3	i	3.9	69.1*
COc1ccc(-n2c3c(c(=O)[nH]c2=O)C(C(F)(F)F)(C(F)(F)F)N=C(CC(C)C)N3)cc1	-0.37	-3.2	i	.	-1.3
CCCOc1ccccc1N/C(N)=N/c1nc(C)cc(C)n1	-4.69	-4.5	i	.	90.0*
COC(=O)c1cc(=O)n(CCc2ccccc2F)c(=Nc2ccc(F)c(Cl)c2)s1	-0.14	1.2	i	.	98.6*
O=S(=O)(c1ccccc1)N1CCN=C1SCc1ccccc1Cl	-0.4	46.5	i	-28.6	15.9
O=C(OCC(=O)N1CCc2ccccc21)c1c2c(nc3ccccc13)CCCCC2	-0.09	34.4	i	9.4	90.6*
COc1ccc(C)cc1N(CC(=O)N/N=C/c1ccccc1C(=O)O)S(=O)(=O)c1ccccc1	-0.05	-0.8	i	-14.3	-9.3
O=C(c1cc2ccccc2oc1=O)N1CCN(c2ncccn2)CC1	.	-27.9	i	78.6*	-4.1
Cc1cccc(-n2ncc3c(Nc4c(C)n(C)n(-c5ccccc5)c4=O)ncnc32)c1	0.42	36.9	i	100.0*	8.8
OC(COCc1ccc(Cl)cc1)CN1CCN(CC(O)COCc2ccc(Cl)cc2)CC1 (configuration not stated)	-0.62	58.0*	i	10.5	99.6*
COc1ccc(C(=O)CSc2nnc(CN3CCCCC3)n2-c2ccc(Cl)cc2)cc1OC	.	10.6	i	27.3	6.9
O=C(NC1(C(F)(F)F)NC(=O)N(c2ccccc2F)C1=O)c1ccncc1 (configuration not stated)	0.67	-9.4	i	-64.3	0.0

From PubChem
